This is a sample that favours compounds with a hit; in the whole collection about 0.9% have one here.
RECQ1 helicase: qHTS Assay for Inhibitors of RecQ-Like Dna Helicase 1 (RECQ1); RECQ1 DNA unwinding, red fluorescence kinetic read; actives 0.54% (n = 240,000); ATP-dependent DNA helicase Q1 (Homo sapiens), P46063; AID 2549, 2010; Potency, µM (titrated, usually from 57.3 µM), without a hit: at the highest dose activity, negative = inhibition, actives largely listed as inhibitors;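 also: plate controls were vehicle for no effect and no enzyme for full effect; nearly all actives have a fitted effect of over 30% in size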
Target sequence (P46063 whole entry, looked up): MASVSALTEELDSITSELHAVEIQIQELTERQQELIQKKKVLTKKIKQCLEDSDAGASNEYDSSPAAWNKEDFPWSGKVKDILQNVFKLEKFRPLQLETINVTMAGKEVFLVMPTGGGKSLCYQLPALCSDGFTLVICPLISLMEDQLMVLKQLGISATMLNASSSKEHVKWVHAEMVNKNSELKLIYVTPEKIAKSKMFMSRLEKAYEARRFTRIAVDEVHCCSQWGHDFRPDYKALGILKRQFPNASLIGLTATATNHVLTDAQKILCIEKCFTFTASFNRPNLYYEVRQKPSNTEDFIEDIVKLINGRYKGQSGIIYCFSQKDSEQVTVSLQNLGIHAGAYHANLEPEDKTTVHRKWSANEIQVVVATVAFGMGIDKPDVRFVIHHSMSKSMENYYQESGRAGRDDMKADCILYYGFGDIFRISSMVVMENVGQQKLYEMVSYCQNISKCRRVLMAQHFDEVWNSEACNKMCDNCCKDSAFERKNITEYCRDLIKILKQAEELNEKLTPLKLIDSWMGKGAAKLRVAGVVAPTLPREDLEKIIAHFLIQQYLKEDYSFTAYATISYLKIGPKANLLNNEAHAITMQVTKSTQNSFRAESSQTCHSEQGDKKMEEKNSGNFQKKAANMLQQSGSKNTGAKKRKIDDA
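RECQ1T1 50 nM; forked duplex (20 bp + 30-nt ss tails) 200 nM, ATP 2 mM final; pH 8.0, 2 mM MgCl2, 2.5 ug/ml poly(dI-dC); 15 min compound preincubation; discontinuous kinetic read over 2 h at RT.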
LMNA splice mod: qHTS Assay for Modulators of Lamin A Splicing; HeLa LMNA splicing GFP/RFP minigene ratio, 48 h; Potency, µM (series often up to 46.1 µM), for the others: at the top dose ratio change, negative = inhibition, actives largely listed as inhibitors; actives 0.01% (n = 200,000); active = well fitted inhibition curve with a large enough effect in the signal ratio, with a control signal flat, not every such curve was filed as active; inconclusive = small, poorly fitted or top-dose-only effect, or effect the other way, or a change in a side signal; the % refers to the signal ratio
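S3 HeLa cells stably expressing lamin A-EGFP splicing minigene plus DsRed2, 600 cells/well, 48 h compound exposure at 37C. Laser-scanning cytometry; analysed as GFP (500-530 nm)/RFP (575-640 nm) total intensity ratio; 0.5% DMSO vehicle.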
TDP1 block: qHTS Assay for Inhibitors of Tyrosyl-DNA Phosphodiesterase (TDP1) | actives 0.28% (n = 350,000) | Potency, µM (titrated, usually from 130 µM), inactives show at the highest dose activity change, negative = inhibition, hits mostly inhibitors | Tyrosyl-DNA phosphodiesterase 1 (Homo sapiens), Q9NUW8 | AID 485290, 2010 | recombinant TDP1, AlphaScreen DNA substrate cleavage; also: nearly all actives have a fitted effect of over 40% in size
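E. coli-derived human Tdp1, 1 nM final. Cpd preinc 15 min RT; substrate 15 nM final, 5 min RT; AS bead mix 10 ug/ml final, 10 min RT. Signal loss = tyrosine-FITC cleavage. No-enzyme wells = max signal.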
BLM helicase inh: qHTS Assay for Inhibitors of Bloom's syndrome helicase (BLM); RecQ-like DNA helicase BLM (Homo sapiens), P54132; recombinant BLM DNA unwinding, fluorescence dequenching; Potency, µM (series often up to 56.1 µM), inactives show at the highest dose activity change, negative = inhibition, most hits filed as inhibitors; actives 0.2% (n = 350,000);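 also: plate controls were vehicle for no effect and no enzyme for full effect; nearly all actives have a fitted effect of over 35% in size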
KAT2A inh: qHTS Assay for Inhibitors of GCN5L2; actives 0.21% (n = 390,000); Potency, µM (doses to about 58.9 µM), for inactives: at the highest dose activity change, negative = inhibition, usual class: inhibitors; AID 504327, 2011; Histone acetyltransferase KAT2A (Homo sapiens), Q92830; GCN5L2 HAT assay, ThioGlo1 CoA-SH fluorescence
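ThioGlo1-coupled HAT assay: 20nM GCN5L2, 70uM acetyl-CoA, 75uM H3(1-25) peptide, pH 7.5. Fluorescence read at 340/540nm at start and after 20 min at room temperature.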
APE1 inh-1: qHTS Assay for Inhibitors of the Human Apurinic/apyrimidinic Endonuclease 1 (APE1); recombinant APE1, TAMRA/BHQ-2 abasic DNA cleavage fluorescence; Potency, µM (highest dose often 65.8 µM), inactives show at the highest dose activity change, negative = inhibition, actives largely listed as inhibitors; actives 0.35% (n = 350,000); AID 2517, 2012;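 also: plate controls were vehicle for no effect and reference inhibitor for full effect; nearly all actives have a fitted effect of over 55% in size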
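Readout is kinetic fluorescence (ex 525, em 598 nm) from cleavage of 50 nM TAMRA/BHQ-2 THF abasic duplex by 0.75 nM APE1, compound added 15 min beforehand at RT.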
DNA dye displace: Counterscreen for APE1 Inhibitors: Fluorescent Dye Displacement Assay; shares compounds with APE1 inh-1; DNA fluorescent dye displacement counterscreen, fluorescence; Potency, µM (titrated, usually from 28.5 µM), for inactives: at the highest dose activity change, negative = inhibition, actives largely listed as inhibitors; actives 7% (n = 480); AID 2564, 2010;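 also: loss of thiazole orange fluorescence as the dye is displaced from duplex DNA; 0% = ThO with dsDNA and no compound and -100% = ThO without dsDNA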
EndoIV counter: Counterscreen for APE1 Inhibitors: qHTS Assay for Inhibitors of Endonuclease IV; shares compounds with APE1 inh-1; E. coli Endo IV, fluorogenic AP-site DNA cleavage; Potency, µM (doses to about 27.1 µM), without a hit: top-dose activity change, negative = inhibition, hits mostly inhibitors; actives 4% (n = 560); AID 2565, 2010;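 also: plate controls were uninhibited enzyme wells for no effect and no enzyme buffer wells for full effect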
APE1 inh-2: Confirmation qHTS Assay for Inhibitors of the Human Apurinic/apyrimidinic Endonuclease 1 (APE1) | shares compounds with APE1 inh-1 | purified APE1, fluorogenic abasic-site DNA cleavage | Potency, µM (doses to about 57.1 µM), without a hit: top-dose activity change, negative = inhibition, most hits filed as inhibitors | actives 44% (n = 750); also: nearly all actives have a fitted effect of over 30% in size
APE1 FP: qHTS FP-Based Assay for Inhibitors of the Human Apurinic/apyrimidinic Endonuclease 1 (APE1) | shares compounds with APE1 inh-1 | Potency, µM (titrated, usually from 28.5 µM), without a hit: top-dose activity, negative = inhibition, most hits filed as inhibitors | APE1 binding to TAMRA-labelled double-stranded DNA, fluorescence polarization displacement | AID 2573, 2010 | actives 7% (n = 480)
* marks the source's active call; other numbers are inactive results; i = inactive; u = inconclusive; x = no result shown; [ ] = another dose, or the depositor's remark. Unless noted, calls follow the shape of the dose curve; as a rule, active = well fitted curve in the direction sought with a large enough effect; inconclusive = small, poorly fitted or top-dose-only effect, or another doubt; inactive = no such curve, though single readings can be large; an effect the other way counts as inactive or inconclusive. Unless noted, % is scaled to controls: 0 for no effect and ±100 for the full control effect; potency is read from the fitted curve at half-maximal effect.

SMILES	RECQ1 helicase	LMNA splice mod	TDP1 block	BLM helicase inh	KAT2A inh	APE1 inh-1	DNA dye displace	EndoIV counter	APE1 inh-2	APE1 FP
O=c1c(-c2cc(O)c(O)c(O)c2)coc2cc(O)c(O)c(O)c12	1.3µM*	x	0.28µM*	11µM*	u	0.32µM*	x	7%[57.1 µM]	0.4µM*	x
O=C(Nc1nccs1)c1cn(-c2ccccc2)nc1-c1ccncc1	-12%	-16%[46 µM]	79µM*	-15%	-9%	7%	x	x	-17%	x
Clc1ccc(-c2csc(N/N=C/c3cccnc3)n2)c(Cl)c1	-14%	u	79µM*	-13%	-4%	17%	x	x	-22%	x
N[C@H](C(=O)O)[C@H]1C[C@@H]1C(=O)O	-3%	u	5%[56.1 µM]	x	-7%	-6%	x	-25%[57.1 µM]	2.5µM*	x
OC[C@H]1NC[C@@H](O)[C@@H](O)[C@@H]1O	i	x	8%	5%	8%	-2%	x	x	x	x
COCCN1C(=O)C(=O)/C(=C(/O)c2ccc(S(=O)(=O)N3CCOCC3)cc2)C1c1ccc(C(C)C)cc1 (configuration not stated)	-4%	12%	0%	-1%	-9%	-3%	x	x	x	x
CCn1c(SCc2nc3sc(C(=O)O)c(C)c3c(=O)[nH]2)nc2ccccc21	u	-2%	8.9µM*	67%	-3%	20µM*	x	x	u	x
CC(C)C[C@H](NC(=O)[C@H](CC(C)C)NC(=O)[C@@H](Cc1c[nH]c2ccccc12)NC(=O)[C@H](Cc1ccccc1)NC(=O)[C@@H](Cc1c[nH]c2ccccc12)NC(=O)[C@H](CCC(N)=O)NC(=O)[C@H](CCC(N)=O)NC(=O)[C@@H]1CCCN1C(=O)[C@H](CCCCN)NC(=O)[C@@H]1CCCN1C(=O)[C@@H](CCCNC(=N)N)NC(=O)[C@@H]1CCCN1C(=O)CNC(=O)[C@H](CC(C)C)NC(=O)[C@H](CC(C)C)NC(=O)[C@H](Cc1ccc(O)cc1)NC(=O)CNC(=O)[C@H](C)NC(=O)[C@H](CO)NC(=O)[C@H](CC(N)=O)NC(=O)[C@H](CC(C)C)NC(=O)[C@@H](NC(=O)[C@H](Cc1c[nH]c2ccccc12)NC(=O)CN)[C@@H](C)O)C(N)=O	-18%	x	11%	-9%	1%	2%	x	x	x	x
CC(C)NC(=O)c1cc(-c2ccco2)nn1-c1ccc(Cl)cc1	-15%	-6%	-2%	-22%	u	-9%	x	x	x	x
CC[n+]1ccc(/C=C2\Sc3ccccc3N2CCCS(=O)(=O)[O-])c2ccccc21	-15%	u	50µM*	-4%	0%	u	x	x	u	x
COc1cccc(-n2c(SCc3ccc(F)cc3)nc3c([nH]c4ccccc43)c2=O)c1	x	u	5%	-7%	-5%	x	x	x	x	x
O=C(O)CCCCn1c(SCc2cc(=O)n3cc(Cl)ccc3n2)nc2ccsc2c1=O	0%	-6%	3%	2%	-7%	-2%	x	x	x	x
O=c1cc(-c2ccccc2)oc2ccc(O)cc12	-8%	x	5%	-8%	2%	2%	x	x	x	x
CC(C)(C)C(=O)[C@@H]1[C@@H]2C(=O)N(Cc3ccccc3)C(=O)[C@@H]2[C@H]2c3ccccc3C=CN12	-24%	u	71µM*	-12%	-12%	u	x	x	-14%	x
Cc1ccc(-c2onc(C)c2C)cc1S(=O)(=O)Nc1cccc(Cl)c1C	x	x	3%	-12%	0%	x	x	x	x	x
Nc1nc2c(ncn2[C@H]2C[C@H](O)[C@@H](CO)O2)c(=O)[nH]1	x	x	0%	x	-1%	37%	x	x	x	x
C/C(CCN1CCCc2nc(C)c(C)cc21)=N\O[C@@H](C)c1cn([C@H](CO)Cc2ccccc2)nn1	1%[11.5 µM]	x	5%[21 µM]	4%[12.4 µM]	x	u	x	x	x	x
NC[C@H]1O[C@H](O[C@H]2[C@H](O[C@@H]3O[C@H](CO)[C@@H](O)[C@H]3O)C(O)[C@H](N)C[C@@H]2N)[C@H](N)[C@@H](O)[C@@H]1O (some centres not stated)	x	x	x	x	x	4%[21 µM]	x	x	x	x
Oc1cc(O)c2c(c1)O[C@H](c1ccc(O)c(O)c1)[C@H](O)C2	-18%[25.9 µM]	-17%	-3%[21 µM]	-3%	-1%	-9%	2%	137%	-6%[24.4 µM]	u
N#Cc1nc(Nc2ccccc2)nc(NC2CCCC2)n1	-14%	x	10%	-10%	x	-3%	x	x	x	x
COc1cc(N)c(Cl)cc1C(=O)OCCN1CCCCC1	-5%	-15%	8%	-2%	-4%	u	-3%[57.1 µM]	26%[57.1 µM]	-4%	-2%[57.1 µM]
Clc1ccc(-c2nnc3sc(-c4ccc(Br)o4)nn23)cc1	-5%	7%	4%	-3%	-4%	1%	x	x	x	x
CCN(CC)c1ccc2c(c1)C(=O)N(C)C2=O	-5%	10%	-8%	-3%	-10%	3%	x	x	x	x
C/C(=N/NC(=O)Cc1cccs1)c1ccco1	-4%	11%	-5%	4%	-6%	3%	x	x	x	x
Cc1c(C(=O)Nc2ccc(F)cc2)cn2c(nc3ccccc32)c1C#N	-8%	x	x	-7%	4%	28%	x	x	x	x
